Results from PubChem BioAssay (NCI).
This is part of a sample that, as a whole, favours compounds with a hit. Of some 83,000 tested, about 20% had one in any assay.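 Results are percent growth after 48 hours of single-concentration exposure. 100 means growth as in untreated cells, lower positive values show inhibition; negative values down to -100 show cell death.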 Activity calls are given as the source filed them. The calls were made as follows: active = growth percent below 10; inactive = the rest.

These compounds were tested on RXF 393 renal (assay: NCI-60 one-dose screen, 48 h (100 = growth as untreated, 0 = no growth, -100 = all killed)). Details: 10 µM.

| SMILES | growth |
| --- | --- |
| COCCCC/C(=N\OCCN)c1ccc(C(F)(F)F)cc1 | 97.4% (inactive) |
| O=C(O)C(c1ccccc1)C(O)c1ccccc1 (stereo unspecified) | 107% (inactive) |
| O=C(CCNNC(=O)c1ccncc1)NCc1ccccc1 | 93.8% (inactive) |
| O=[N+]([O-])c1ccc(O)c(S(=O)(=O)O)c1 | 117% (inactive) |
| O=[N+]([O-])c1ccc(N=Nc2ccccc2)cc1 | 107% (inactive) |
| O=C(CC(=O)c1ccccc1O)c1ccccc1 | 103% (inactive) |
| CCn1c(=O)n(C)c2c(=O)n(C)c(=O)n(C)c21 | 109% (inactive) |
| CCCCCCCCCCCCCCCCC1CC(=O)OC1=O (stereo unspecified) | 116% (inactive) |
| O=C1c2ccccc2C(=O)N1OCc1ccccc1 | 122% (inactive) |
| CC(=O)C1CCCCC1 | 99.1% (inactive) |
| Nc1ccc(CC(=O)O)c(N)c1 | 102% (inactive) |
| CC(C)COC(=O)COC(=O)OCCOCCOC(=O)OCC(=O)OCC(C)C | 103% (inactive) |
| S=C(Nc1ccccc1)N1CCCCC1 | 109% (inactive) |
| O=C(O)CCCc1ccccc1 | 113% (inactive) |
| COc1cc(OC)c2ccc(=O)oc2c1 | 123% (inactive) |
| Cc1cc(=O)[nH]c(NN=C2CCCC2)n1 | 121% (inactive) |
| Nc1ccc(C(=O)c2ccc(N)c(Br)c2)cc1Br | -17.4% (active) |
| CCCC(=O)c1cc(C)ccc1OC | 109% (inactive) |
| c1ccc(/C(=N\N=C(/c2ccccc2)c2cccs2)c2cccs2)cc1 | 108% (inactive) |
| Nc1ccccc1C(=O)Nc1ccc(Cl)cc1Cl | 83.7% (inactive) |
| COC(=O)Nc1nc2ccc(C(=O)c3cccs3)cc2[nH]1 | 44.9% (inactive) |
| CCOC(=O)C(C#N)Cc1ccccc1 (stereo unspecified) | 124% (inactive) |
| CC(=O)Nc1cccc(Cl)c1C | 106% (inactive) |
| COc1cc([C@@H]2c3cc4c(cc3[C@H](O)[C@H]3COC(=O)[C@H]23)OCO4)cc(OC)c1OC | 41% (inactive) |
| CC1CCC(C(=O)O)N1 (stereo unspecified) | 109% (inactive) |

These compounds were tested on SF-268 CNS in the same assay as above. Details: 10 µM.

| SMILES | growth |
| --- | --- |
| COCCCC/C(=N\OCCN)c1ccc(C(F)(F)F)cc1 | 102% (inactive) |
| Cc1ccccc1N=C(c1ccccc1)C1C(=O)c2ccccc2C1=O | 88.1% (inactive) |
| O=C(O)C(c1ccccc1)C(O)c1ccccc1 (stereo unspecified) | 105% (inactive) |
| CC(C)(C)c1cc(O)c(C(C)(C)C)cc1O | 95.8% (inactive) |
| O=C(CCNNC(=O)c1ccncc1)NCc1ccccc1 | 95.8% (inactive) |
| CCCNc1ccc(C2=NCCCN2)cc1 | 98.9% (inactive) |
| O=[N+]([O-])c1ccc(O)c(S(=O)(=O)O)c1 | 114% (inactive) |
| O=C(O)c1cccc([N+](=O)[O-])c1O | 106% (inactive) |
| C/C=C/CC(C)C(O)C1C(=O)NC(CC)C(=O)N(C)CC(=O)N(C)C(CC(C)C)C(=O)NC(C(C)C)C(=O)N(C)C(CC(C)C)C(=O)NC(C)C(=O)NC(C)C(=O)N(C)C(CC(C)C)C(=O)N(C)C(CC(C)C)C(=O)N(C)C(C(C)C)C(=O)N1C (stereo unspecified) | 38.3% (inactive) |
| O=[N+]([O-])c1ccc(N=Nc2ccccc2)cc1 | 89.6% (inactive) |
| O=C(CC(=O)c1ccccc1O)c1ccccc1 | 90.7% (inactive) |
| CCCCCCCCCCCCCCCCC1CC(=O)OC1=O (stereo unspecified) | 113% (inactive) |
| O=C1c2ccccc2C(=O)N1OCc1ccccc1 | 106% (inactive) |
| C[C@@H](c1ccccc1)[C@@H](C(=O)O)c1ccccc1 | 106% (inactive) |
| CC(=O)C1CCCCC1 | 107% (inactive) |
| Nc1ccc(CC(=O)O)c(N)c1 | 94% (inactive) |
| CN(C)c1ccc(CNC(C(=O)c2ccccc2)c2ccccc2)cc1 (stereo unspecified) | 96.9% (inactive) |
| CC(C)COC(=O)COC(=O)OCCOCCOC(=O)OCC(=O)OCC(C)C | 93.5% (inactive) |

| SMILES | growth |
| --- | --- |
| S=C(Nc1ccccc1)N1CCCCC1 | 107% (inactive) |
| O=C(O)CCCc1ccccc1 | 118% (inactive) |
| COc1cc(OC)c2ccc(=O)oc2c1 | 102% (inactive) |
| Cc1cc(=O)[nH]c(NN=C2CCCC2)n1 | 112% (inactive) |
| CCCC(=O)c1cc(C)ccc1OC | 96% (inactive) |
| Nc1ccc(NC(=O)c2cccc(N)c2)cc1 | 102% (inactive) |
| O=C(N/N=C/c1ccccc1O)Nc1nn[nH]n1 | 113% (inactive) |
| CCOC(=O)/C(C#N)=C/c1cccc(C)c1 | 94.1% (inactive) |
| c1ccc(/C(=N\N=C(/c2ccccc2)c2cccs2)c2cccs2)cc1 | 97% (inactive) |
| Nc1ccccc1C(=O)Nc1ccc(Cl)cc1Cl | 101% (inactive) |
| CC1=CC(=O)c2ccccc2C1=O | 119% (inactive) |
| COC(=O)Nc1nc2ccc(C(=O)c3cccs3)cc2[nH]1 | 36.9% (inactive) |
| CCOC(=O)C(C#N)Cc1ccccc1 (stereo unspecified) | 113% (inactive) |
| Cc1nc2ccccc2c2nnc(SCC(=O)N(Cc3ccccc3)c3ccccc3)n12 | 94.6% (inactive) |
| CC1=C(/C=C/C(C)=C/C=C/C(C)=C/CO)C(C)(C)CCC1 | 114% (inactive) |
| CC(=O)Nc1cccc(Cl)c1C | 92.3% (inactive) |
| COc1cc([C@@H]2c3cc4c(cc3[C@H](O)[C@H]3COC(=O)[C@H]23)OCO4)cc(OC)c1OC | 27.3% (inactive) |
| CC1CCC(C(=O)O)N1 (stereo unspecified) | 97.5% (inactive) |
